The results in this text go back to PubChem BioAssay (Tox21).

“And” between values parts separate entries of the source, which are not always exact repeats. Identical values can stand only once. Results filed as inconclusive are left out. Some compounds were tested as several samples or in several runs, with calls that do not always agree. The source made the active and inactive calls. Unless noted, calls come from the whole dose curve; as a rule, active = well fitted curve in the direction sought with a large enough effect in the repeat runs; inconclusive = weak or mixed curves; inactive = no such curve, though single readings can be large; an effect the other way counts as inactive or inconclusive.

Assay [1] in a line: qHTS assay to identify small molecule agonists of the hypoxia (HIF-1) signaling pathway (AID 1224846; active = well fitted activation curve with a large enough effect in the signal ratio in the repeat runs, not every such curve was filed as active; the % refers to the signal ratio; note: % is set by controls: 0 for no effect and ±100 for the full control effect). The method, boiled down:
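HRE-bla ME-180 cells (beta-lactamase reporter under hypoxia response element) were plated at 2,000 cells/well in medium with 0.5% dialyzed FBS, rested 5 hrs, then given compounds in DMSO for 17 hrs at 37C, 5% CO2. Reporter induction was read with CCF4-AM FRET substrate.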
In general terms: In qHTS, concentration-response curves come from the screen itself.

Assay [2] in a line: qHTS assay to identify small molecule agonists of H2AX - cell viability counter screen (AID 1224847; calls by dose curve; note: nearly all actives have a fitted effect of over 30% in size; note: potency is the fitted concentration of half-maximal effect). The method, boiled down: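 After overnight plating of 1000 CHO-K1 cells per well, a 15-concentration compound series was applied for 3 hr at 37C. Luminescence from CellTiter-Glo, read following 30 min at room temperature, reflected cell viability.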
Assay [3] is described as follows: qHTS RealTime-Glo MT Cell Viability Assay in HepG2 cells - 24 hour (AID 1224867). Note: nearly all actives have a fitted effect of over 50% in size. Note: potency is the fitted concentration of half-maximal effect. The essentials: (§1)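 HepG2 cells (600/well) were dispensed with RealTime-Glo reagents, incubated 5 h at 37 °C, then treated with compounds in DMSO for up to 40 h. Nonlytic NanoLuc luminescence reflecting viable cells was read at each stated time point.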
Assay [4] in a line: qHTS RealTime-Glo MT Cell Viability Assay in HEK293 cells - 32 hour (AID 1224868). Note: nearly all actives have a fitted effect of over 50% in size. Note: potency is the fitted concentration of half-maximal effect. The method, boiled down: (§2)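 HEK293 cells seeded with NanoLuc/prosubstrate reagent, rested 5 h at 37 C, then dosed and kept at 37 C up to 40 h. Nonlytic real-time luminescence from viable cells read at 0, 8, 16, 24, 32 and 40 h.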
Assay [5] in a line: A CellTox Green Cytotoxicity Assay to monitor cytotoxicity in HEK293 cells - 0 hour (AID 1224869). For Cytotoxicity: % is set by controls: 0 for no effect and ±100 for the full control effect. Note: nearly all actives have a fitted effect of over 50% in size. Note: potency is the fitted concentration of half-maximal effect. The method, boiled down: (§3)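 HEK293 cells premixed with CellTox Green dye were seeded at 600 cells/well and left 5 h at 37 C/5% CO2 before pin transfer of 23 nL compound in DMSO. Fluorescence from dye bound to dead-cell DNA was read during 40 h treatment.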
Assay [6] can be described thus: qHTS RealTime-Glo MT Cell Viability Assay in HepG2 cells - 40 hour (AID 1224870). Note: nearly all actives have a fitted effect of over 50% in size. Note: potency is the fitted concentration of half-maximal effect. The essentials: (§4)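 HepG2 cells (600/well) mixed with RealTime-Glo MT reagent, settled 5 h at 37 C/5% CO2 before compound addition. Nonlytic NanoLuc luminescence from viable-cell prosubstrate reduction read repeatedly during 40 h treatment at 37 C.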
Assay [7] can be described thus: qHTS RealTime-Glo MT Cell Viability Assay in HEK293 cells - 16 hour (AID 1224872). Note: nearly all actives have a fitted effect of over 50% in size. Note: potency is the fitted concentration of half-maximal effect. The method, boiled down:
as §2

Assay [8] can be described thus: qHTS RealTime-Glo MT Cell Viability Assay in HEK293 cells - 40 hour (AID 1224874). For max response: % is set by controls: 0 for no effect and ±100 for the full control effect. Note: nearly all actives have a fitted effect of over 50% in size. Note: potency is the fitted concentration of half-maximal effect. The note with it: RealTime-Glo luminescence; max response: stronger effect = lower value. The essentials: (§5)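 HEK293 cells mixed with RealTime-Glo reagents (NanoLuc plus cell-permeant prosubstrate) at 600 cells/well, preincubated 5 h at 37 C/5% CO2, then given 23 nL compound in DMSO. Nonlytic luminescence from viable cells was read at 0, 8, 16, 24, 32 and 40 h.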

Assay [9] is described as follows: A CellTox Green Cytotoxicity Assay to monitor cytotoxicity in HepG2 cells - 16 hour (AID 1224876). Note: nearly all actives have a fitted effect of over 45% in size. Note: potency is the fitted concentration of half-maximal effect. The essentials: (§6)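 HepG2 cells were seeded together with the CellTox Green dye at 600 cells/well, left 5 h at 37 C/5% CO2, then given compounds in DMSO. Fluorescence from dye bound to dead-cell DNA was read repeatedly over 40 h of treatment at 37 C.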
Assay [10] in a line: qHTS RealTime-Glo MT Cell Viability Assay in HepG2 cells - 32 hour (AID 1224877). Note: nearly all actives have a fitted effect of over 55% in size. Note: potency is the fitted concentration of half-maximal effect. The essentials: as §1
A short description of assay [11]: A CellTox Green Cytotoxicity Assay to monitor cytotoxicity in HepG2 cells - 24 hour (AID 1224878). Note: nearly all actives have a fitted effect of over 45% in size. Note: potency is the fitted concentration of half-maximal effect. The method, boiled down:
as §6

Assay [12] in a line: A CellTox Green Cytotoxicity Assay to monitor cytotoxicity in HepG2 cells - 40 hour (AID 1224879). Note: nearly all actives have a fitted effect of over 40% in size. Note: potency is the fitted concentration of half-maximal effect. The essentials:
as §6

The nature of assay [13]: qHTS assay to identify small molecule agonists of the hypoxia (HIF-1) signaling pathway - cell viability counter screen (AID 1224844; calls by dose curve; note: nearly all actives have a fitted effect of over 50% in size; note: potency is the fitted concentration of half-maximal effect). The method, boiled down:
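HRE-bla ME-180 cells in medium with 0.5% dialyzed FBS were preincubated 5 hrs at 37C, exposed to compounds for 17 hrs, then viability was read as CellTiter-Glo luminescence after 30 min at room temperature, in the reporter wells.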

Assay [14] in a line: A CellTox Green Cytotoxicity Assay to monitor cytotoxicity in HEK293 cells - 40 hour (AID 1224871). Note: nearly all actives have a fitted effect of over 45% in size. Note: potency is the fitted concentration of half-maximal effect. The essentials:
as §3

A short description of assay [15]: qHTS RealTime-Glo MT Cell Viability Assay in HepG2 cells - 8 hour (AID 1224873). Note: nearly all actives have a fitted effect of over 55% in size. Note: potency is the fitted concentration of half-maximal effect. The method, boiled down:
as §4

Assay [16] is described as follows: A CellTox Green Cytotoxicity Assay to monitor cytotoxicity in HEK293 cells - 24 hour (AID 1224875). For activity change: % is set by controls: 0 for no effect and ±100 for the full control effect. Note: nearly all actives have a fitted effect of over 45% in size. Note: potency is the fitted concentration of half-maximal effect. The method, boiled down: as §3
The nature of assay [17]: qHTS RealTime-Glo MT Cell Viability Assay in HEK293 cells - 0 hour (AID 1224880). Note: nearly all actives have a fitted effect of over 45% in size. Note: potency is the fitted concentration of half-maximal effect. The method, boiled down:
as §5

Assay [18] is described as follows: qHTS assay to identify small molecule agonists of the estrogen related receptor (ERR) signaling pathway from Tox21 library (AID 1224849; calls by dose curve; note: % is set by controls: 0 for no effect and ±100 for the full control effect; nearly all actives have a fitted effect of over 15% in size). Particulars: ERR reporter cell line, ONE-Glo luciferase, 18 h. The essentials: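 ERR reporter cell line (NTP) seeded, rested 6 h at 37 C/5% CO2, then pinned with Tox21 compounds in DMSO. After 18 h at 37 C, ONE-Glo luciferase luminescence was read following 30 min at room temperature.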

The target in assay [19] is Thyrotropin receptor (Homo sapiens) (UniProt P16473). The experiment in a line: qHTS assay to identify small molecule agonists of the thyroid stimulating hormone receptor (TSHR) signaling pathway (AID 1224843; calls by dose curve). The method, boiled down:
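Steps: seed 800 TSHR-HEK293 cells per well; add test compound and hold 30 min at ambient temperature; dispense cAMP-d2 then anti-cAMP cryptate; incubate 1 h at ambient; measure fluorescence intensity.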

Thyrotropin receptor (Homo sapiens), sequence (P16473 whole entry, looked up): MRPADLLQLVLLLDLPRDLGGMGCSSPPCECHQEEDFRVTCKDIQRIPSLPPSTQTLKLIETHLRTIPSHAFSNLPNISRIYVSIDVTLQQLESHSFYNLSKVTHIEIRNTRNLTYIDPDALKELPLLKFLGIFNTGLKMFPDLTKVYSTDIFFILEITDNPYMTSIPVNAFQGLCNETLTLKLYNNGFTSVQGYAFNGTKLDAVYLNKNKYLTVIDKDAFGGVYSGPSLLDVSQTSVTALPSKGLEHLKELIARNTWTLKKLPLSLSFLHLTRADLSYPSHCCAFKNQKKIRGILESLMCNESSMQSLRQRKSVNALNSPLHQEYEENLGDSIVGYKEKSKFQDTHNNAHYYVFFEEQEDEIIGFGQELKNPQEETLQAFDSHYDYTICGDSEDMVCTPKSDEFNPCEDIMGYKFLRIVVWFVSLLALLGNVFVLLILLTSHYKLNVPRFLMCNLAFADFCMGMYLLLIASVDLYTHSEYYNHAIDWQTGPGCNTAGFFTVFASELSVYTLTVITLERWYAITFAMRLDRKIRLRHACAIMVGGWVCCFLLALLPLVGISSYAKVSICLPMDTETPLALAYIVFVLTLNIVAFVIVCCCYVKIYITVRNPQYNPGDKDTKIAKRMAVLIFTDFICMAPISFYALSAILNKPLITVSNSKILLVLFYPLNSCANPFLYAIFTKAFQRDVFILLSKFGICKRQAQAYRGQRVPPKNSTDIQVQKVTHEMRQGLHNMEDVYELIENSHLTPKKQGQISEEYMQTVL

Take `COc1ccc(OC(F)(F)F)cc1CN[C@H]1CCCN[C@H]1c1ccccc1`: in assay [1], the compound was called inactive. The Potency was 113 µM (active) in [2]; 54.9 µM (active) in [3]; 43.6 µM (active) in assay [4]; 54.9 µM (active) in assay [6]; 49 µM (active) in assay [7]; 43.6 µM (active) in [8]. The Potency in assay [9] is 54.9 µM (active); in assay [10], 54.9 µM (active); in [11] it was 49 µM (active); in assay [12], 49 µM (active). Further, the Potency result in assay [5] is “inactive”.
Consider `O=C1OC2(c3ccccc31)c1cc(Br)c(O)c(Br)c1Oc1c2cc(Br)c(O)c1Br`, for which the Potency result in assay [13], in assay [2], in assay [3], in assay [4], in [6] and in assay [7] was “inactive” throughout. Also, the Potency entry in assay [15] and in [10] was “inactive” throughout. Also, the Potency is 11.1 µM (active) and 17.9 µM (active) and 23.9 µM (active) in assay [5]; 3.95 µM (active) and 11.3 µM (active) and 7.56 µM (active) in assay [14]; 4.43 µM (active) and 7.11 µM (active) and 9.52 µM (active) in assay [16]; 4.97 µM (active) and 14.2 µM (active) and 23.9 µM (active) in assay [9]; 4.97 µM (active) and 12.7 µM (active) and 23.9 µM (active) in assay [11]; 5.58 µM (active) and 14.2 µM (active) and 23.9 µM (active) in [12]. Also, the Potency in [17] was 9.92 µM (active) and 17.9 µM (active) and 23.9 µM (active). Besides, in assay [8], the max response is -26.3% (inactive) and -6.61% (inactive).
As to `Cc1c(C(=O)O)c(O)cc2c1C(=O)c1c(O)c([C@@H]3O[C@H](CO)[C@@H](O)[C@H](O)[C@H]3O)c(O)c(O)c1C2=O`, the Potency result in [13], in [3], in [4], in assay [5], in assay [6] and in assay [14] was “inactive” in each case. Moreover, the Potency result in [7], in assay [15], in assay [16], in assay [9], in [10] and in assay [11] was “inactive” each time. The Potency result in assay [12] and in [17] was “inactive” each time. In addition, the compound was called inactive in assay [1]. For the same compound, in assay [2], the Potency was 55.3 µM (active) and 56.6 µM (active) and 31 µM (active). Besides, the max response in assay [8] is -10.5% (inactive) and -11.6% (inactive) and 0.861% (inactive).
For the compound `CN1CCc2cccc3c2[C@H]1Cc1ccc(O)c(O)c1-3`, the Potency in assay [13] was 39.3 µM (active) and 16.3 µM (active); in assay [3] it was 44.1 µM (active) and 16.3 µM (active) and 23.9 µM (active); in assay [4], 15.7 µM (active) and 8.17 µM (active) and 23.9 µM (active); in assay [6], 18.3 µM (active); in assay [7] it was 15.7 µM (active) and 10.3 µM (active); in assay [15], 49.5 µM (active). Also, the Potency was 15.7 µM (active) and 10.3 µM (active) and 21.3 µM (active) in assay [8]; 49.5 µM (active) and 18.3 µM (active) and inactive in assay [12]. For the same compound, the Potency entry in [2], in assay [5], in assay [16], in assay [9], in [11] and in assay [17] was “inactive” in each case. Further, the activity change, positive = activation is -69.6% (inactive) and -53% (inactive) in [18] (at 42.5 µM (top of the series)); -66.3% (inactive) in assay [18] (at 92.4 µM (top of the series)).
Turning to `C=C1CC[C@H](O)C/C1=C\C=C1/CCC[C@]2(C)[C@@H]([C@H](C)CCCC(C)C)CC[C@@H]12`, the Potency in assay [19] is 19.2 µM (active); in [13], 38.5 µM (active); in assay [2] it was 112 µM (active); in [4] it was 43.2 µM (active); in assay [7] it was 38.5 µM (active); in [8], 43.2 µM (active). In addition, the Potency entry in assay [3], in assay [5], in assay [6], in [15], in [16] and in assay [9] was “inactive” each time. Also, the Potency result in assay [11], in [12] and in [17] was “inactive” throughout.
